Measured values from PubChem BioAssay (NCI).
Compounds without any hit were thinned out: in the full panel of roughly 83,000, 20% have a hit.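 Cell lines were cultured in 96-well plates, exposed to a single compound concentration, and assessed for percent growth 48 hours later.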 Calls of active or inactive are those of the source. How the source made its calls: active means growth percent below 10; inactive means the rest.

Legend:
Test in all cases: NCI-60 one-dose screen, 48 h (100 = growth as untreated, 0 = no growth, -100 = all killed)
NCI-H23 lung = conditions: 10 µM unless noted
NCI-H226 lung = conditions: 10 µM unless noted
NCI-H322M lung = conditions: 10 µM unless noted
HOP-62 NSCLC = conditions: 10 µM unless noted
NCI-H460 lung = conditions: 10 µM unless noted
HOP-92 NSCLC = conditions: 10 µM
NCI-H522 lung = conditions: 10 µM unless noted
A549/ATCC NSCLC = conditions: 10 µM unless noted
786-0 renal = conditions: 10 µM unless noted
COLO 205 colon = conditions: 10 µM unless noted

Measured: growth

CCN(CC)c1cn(-c2ccc(S(N)(=O)=O)cc2)nn1
inactive: NCI-H23 lung 109% | NCI-H226 lung 109% | NCI-H322M lung 110% | HOP-62 NSCLC 112% | NCI-H460 lung 106% | HOP-92 NSCLC 99% | NCI-H522 lung 92.9% | A549/ATCC NSCLC 105% | 786-0 renal 106% | COLO 205 colon 109%

CCCCCc1ccc(S(=O)(=O)Nc2cccc(-c3csc(NC(=O)CCCCCN4CCN(C)CC4)n3)c2)cc1
active: NCI-H460 lung -29.6% | COLO 205 colon -34.3%
inactive: NCI-H23 lung 75.7% | NCI-H226 lung 88.2% | NCI-H322M lung 84.1% | HOP-62 NSCLC 79.4% | HOP-92 NSCLC 29.8% | NCI-H522 lung 64.3% | A549/ATCC NSCLC 54.4% | 786-0 renal 44.4%

CCCCCc1ccc(S(=O)(=O)Nc2cccc(-c3csc(NC(=O)CN4CCN(C)CC4)n3)c2)cc1
inactive: NCI-H23 lung 95.1% | NCI-H226 lung 93.3% | NCI-H322M lung 100% | HOP-62 NSCLC 89.5% | NCI-H460 lung 21.5% | HOP-92 NSCLC 62.3% | NCI-H522 lung 89.5% | A549/ATCC NSCLC 79.7% | 786-0 renal 63.8% | COLO 205 colon 31%

C[C@@H](Nc1ncnc2ccc(-c3cnc(Cl)c(NS(C)(=O)=O)c3)cc12)c1ccccc1
inactive: NCI-H23 lung 55.7% | NCI-H226 lung 64.6% | NCI-H322M lung 68.2% | HOP-62 NSCLC 36.8% | NCI-H460 lung 60.5% | A549/ATCC NSCLC 54.2% | 786-0 renal 45.4% | COLO 205 colon 80.2%
active: HOP-92 NSCLC -1.13%

Cc1ccc(-n2cc(/C=N/NC(=O)c3ccncc3)c(-c3ccc(S(C)(=O)=O)cc3)n2)cc1
inactive: NCI-H23 lung 83% | NCI-H226 lung 101% | NCI-H322M lung 93.5% | HOP-62 NSCLC 88.7% | NCI-H460 lung 101% | HOP-92 NSCLC 97.5% | NCI-H522 lung 68.8% | A549/ATCC NSCLC 103% | 786-0 renal 90% | COLO 205 colon 104%

CC/C(=C/c1c(O)cccc1OC)c1ccc2c(OC)cccc2[o+]1
inactive: NCI-H23 lung 98.9% | NCI-H226 lung 99% | NCI-H322M lung 101% | HOP-62 NSCLC 101% | NCI-H460 lung 103% | HOP-92 NSCLC 110% | NCI-H522 lung 93.2% | A549/ATCC NSCLC 102% | 786-0 renal 101% | COLO 205 colon 110%

O=[N+]([O-])c1cc(/C=N/Nc2nc(N/N=C/c3ccc(Cl)c([N+](=O)[O-])c3)nc(N3CCCCC3)n2)ccc1Cl
inactive: NCI-H23 lung 81.8% | NCI-H226 lung 61.4% | NCI-H322M lung 71.3% | HOP-62 NSCLC 43.7% | NCI-H460 lung 98.7% | HOP-92 NSCLC 123% | NCI-H522 lung 51.9% | A549/ATCC NSCLC 111% | 786-0 renal 109% | COLO 205 colon 100%

ClC(Cl)c1nc(-c2ccco2)n2nc(-c3ccccc3)cc2n1
inactive: NCI-H23 lung 49.8% | NCI-H226 lung 97.5% | NCI-H522 lung 91.3% | 786-0 renal 69.3%
active: NCI-H322M lung -19.4% | HOP-62 NSCLC -1.03% | NCI-H460 lung -22.1% | HOP-92 NSCLC -9.05% | A549/ATCC NSCLC -2.21% | COLO 205 colon -17%

CCCn1cnc2c(c1=N)C(c1ccc(F)cc1)c1sc3c(CC)cccc3c1O2 (stereo unspecified)
active: NCI-H226 lung -2.38% | NCI-H460 lung 2.7% | 786-0 renal 5.1% | COLO 205 colon -51.5%
inactive: NCI-H23 lung 12.4% | NCI-H322M lung 52% | HOP-62 NSCLC 28.2% | HOP-92 NSCLC 34.2% | A549/ATCC NSCLC 17%

N#Cc1c(NC(=O)c2cccc(C(F)(F)F)c2F)sc2c1CCC(=O)C2
active: NCI-H226 lung -23.9% | NCI-H460 lung 9.08% | HOP-92 NSCLC -66.1% | NCI-H522 lung 3.71% | COLO 205 colon -8.77%
inactive: NCI-H23 lung 11% | NCI-H322M lung 35.1% | HOP-62 NSCLC 19.4% | A549/ATCC NSCLC 12.3% | 786-0 renal 14.8%

Nc1ncc(-c2ccc3ncnc(N4CCc5cc(F)c(Cl)cc54)c3c2)cn1
active: HOP-92 NSCLC -10.9% | 786-0 renal 3.19%
inactive: NCI-H23 lung 31.7% | NCI-H226 lung 20.7% | NCI-H322M lung 23% | HOP-62 NSCLC 19.6% | NCI-H460 lung 23% | A549/ATCC NSCLC 10.4% | COLO 205 colon 39.9%

COc1cc(-c2ccc3ncnc(NCc4ccccc4)c3c2)cnc1OC
active: HOP-92 NSCLC 5.49%
inactive: NCI-H23 lung 67% | NCI-H226 lung 68.3% | NCI-H322M lung 26.3% | HOP-62 NSCLC 36.2% | NCI-H460 lung 69.1% | A549/ATCC NSCLC 38.6% | 786-0 renal 44.8% | COLO 205 colon 87.6%

CC1(C)[C@@H](O)CC[C@]2(C)[C@H]3CC[C@@H]4[C@H]5[C@H](C(=O)/C=C\c6ccc([N+](=O)[O-])cc6)CC[C@]5(O)CC[C@@]4(C)[C@]3(C)CC[C@@H]12
active: NCI-H226 lung -2.45%
inactive: NCI-H23 lung 50.2% | NCI-H322M lung 90.8% | HOP-62 NSCLC 86.9% | NCI-H460 lung 51.8% | HOP-92 NSCLC 82.7% | A549/ATCC NSCLC 61.8% | 786-0 renal 56.8% | COLO 205 colon 106%

C=C(C)[C@@H]1CC[C@]2(C(=O)NCCCCCN(CCC#N)CCC#N)CC[C@]3(C)[C@H](CC[C@@H]4[C@@]5(C)CCC(=O)C(C)(C)[C@@H]5CC[C@]43C)[C@@H]12
inactive: NCI-H23 lung 95.3% | NCI-H226 lung 92.8% | NCI-H322M lung 116% | HOP-62 NSCLC 82.6% | NCI-H460 lung 87.5% | HOP-92 NSCLC 97% | A549/ATCC NSCLC 90.9% | 786-0 renal 92% | COLO 205 colon 111%

C=CC(=O)N1CCC=C(c2cc3c(N[C@H](C)c4ccccc4)ncnc3[nH]2)C1
inactive: NCI-H23 lung 83.3% | NCI-H226 lung 58.5% | NCI-H322M lung 31% | HOP-62 NSCLC 58.5% | NCI-H460 lung 98% | HOP-92 NSCLC 38% | A549/ATCC NSCLC 52.1% | 786-0 renal 43.6% | COLO 205 colon 96%

CN(C)C(=O)c1cc(-c2ccc3ncnc(NCc4ccccc4)c3c2)cnc1N
inactive: NCI-H23 lung 91.6% | NCI-H226 lung 91.8% | NCI-H322M lung 87% | HOP-62 NSCLC 63.2% | NCI-H460 lung 104% | HOP-92 NSCLC 81.1% | A549/ATCC NSCLC 72.9% | 786-0 renal 67.7% | COLO 205 colon 116%

O=C(Nc1ccc(N=Cc2c(O)[nH]c3ccccc23)cc1)Nc1nccs1
inactive: NCI-H23 lung 37.8% | NCI-H226 lung 30% | NCI-H322M lung 52.8% | HOP-62 NSCLC 37.3% | NCI-H460 lung 16.8% | HOP-92 NSCLC 49.8% | A549/ATCC NSCLC 56.6% | 786-0 renal 52.9% | COLO 205 colon 25.7%

COc1cc(-c2nn(C(C)(C)C)cc2-c2ccnc(NCCCNS(=O)(=O)c3ccc(Cl)cc3)n2)ccc1Cl
inactive: NCI-H23 lung 73% | NCI-H226 lung 53.8% | NCI-H322M lung 78.2% | HOP-62 NSCLC 61.7% | NCI-H460 lung 55.1% | HOP-92 NSCLC 48.6% | A549/ATCC NSCLC 36.3% | 786-0 renal 69% | COLO 205 colon 81.5%

COc1ccccc1C(=O)Nc1cccc2c1C(=O)C(=O)C=C2
inactive: NCI-H23 lung 85.5% | NCI-H226 lung 99.9% | NCI-H322M lung 112% | HOP-62 NSCLC 94.8% | NCI-H460 lung 103% | HOP-92 NSCLC 113% | A549/ATCC NSCLC 88.7% | 786-0 renal 92.2% | COLO 205 colon 71.5%

Nc1nc(Nc2ccccc2SSc2ccccc2Nc2nc(N)nc(-c3ccc4ccccc4c3)n2)nc(-c2ccc3ccccc3c2)n1
active: A549/ATCC NSCLC 2.94%
inactive: NCI-H23 lung 49.9% | NCI-H226 lung 59% | NCI-H322M lung 91.7% | HOP-62 NSCLC 28.8% | NCI-H460 lung 61.1% | HOP-92 NSCLC 92.4% | 786-0 renal 82.6% | COLO 205 colon 106%

CNC(=O)c1cc(-c2ccc(NC(=S)Nc3cc(C(F)(F)F)cc(C(F)(F)F)c3)cc2)nc2cccnc12
inactive: NCI-H23 lung 93.7% | NCI-H226 lung 87.8% | NCI-H322M lung 111% | HOP-62 NSCLC 79.2% | NCI-H460 lung 92.1% | HOP-92 NSCLC 76.8% | A549/ATCC NSCLC 88.3% | 786-0 renal 89.3% | COLO 205 colon 110%

CC(C)c1ccc(NCc2cn(-c3ccc(C(=O)O)cc3)nc2-c2cc(C(F)(F)F)cc(C(F)(F)F)c2)cc1
inactive: NCI-H23 lung 83.2% | NCI-H226 lung 85.8% | NCI-H322M lung 85.1% | HOP-62 NSCLC 94.9% | NCI-H460 lung 83% | NCI-H522 lung 85% | A549/ATCC NSCLC 79.8% | 786-0 renal 90.7% | COLO 205 colon 96.5%
